Assay outcomes: PubChem BioAssay, National Center for Advancing Translational Sciences (NCATS)
Pf growth 96h – Primary qHTS for delayed death inhibitors of the malarial parasite plastid, 96 hour incubation; P. falciparum luciferase reporter growth, 96 h; Potency, µM (top dose mostly 28.7 µM), for inactives: top-dose activity change, negative = inhibition, hits mostly inhibitors; hit rate 6.9% among 320,000; note: potency is the fitted concentration of half-maximal effect; % is set by controls: 0 for no effect and ±100 for the full control effect
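Luminescence readout: decreased luciferase signal marks inhibited growth of reporter-expressing P. falciparum in infected red cells (2% hematocrit, 0.05% parasitemia final), exposed to compound two generations (96 h, 37 C, 5% CO2).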
CHX counter – Cycloheximide Counterscreen for Small Molecule Inhibitors of Shiga Toxin | cell reporter, cycloheximide protein synthesis inhibition counterscreen | max response, % | hit rate 12% among 300,000 | AID 2314, 2010; in the data active = max response mostly above about 13%, no sharp cut-off; inactive = mostly below about 14%; note: read at 38.3 µM for the half of the compounds with a filed dose; 0% is about no effect
Shiga inhibitor – A qHTS for Small Molecule Inhibitors of Shiga Toxin; Vero cells, Shiga toxin protein synthesis inhibition reporter; inhibition, % at 38.7 µM; hit rate 9.2% among 290,000; AID 2315, 2010; in the data active = inhibition mostly above about 28%, no sharp cut-off; inactive = mostly below about 43%; note: 0% is about no effect
Pf growth 48h – Primary qHTS for delayed death inhibitors of the malarial parasite plastid, 48 hour incubation. P. falciparum luciferase growth in erythrocytes, 48 h. hit rate 5.9% among 310,000. AID 504832, 2011. Potency, µM (doses to about 28.7 µM), for the others: at the highest dose activity change, negative = inhibition, hits mostly inhibitors; note: potency is the fitted concentration of half-maximal effect; % is set by controls: 0 for no effect and ±100 for the full control effect
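Growth was read as firefly luciferase luminescence after a 48 h, 37 C, 5% CO2 exposure of compounds to reporter-bearing P. falciparum cultures (0.1% parasitemia, 2% hematocrit final) in Albumax-supplemented RPMI 1640.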
MARV entry inh – qHTS for inhibitors of binding or entry into cells for Marburg Virus; hit rate 1.8% among 300,000; Potency, µM (series often up to 37.8 µM), inactives show at the top dose activity change, negative = inhibition, usual class: inhibitors; Marburg virus pseudotyped entry inhibition, cell reporter; AID 540276, 2011; calls by dose curve; tested in HEK293 cells; note: potency is the fitted concentration of half-maximal effect; % is set by controls: 0 for no effect and ±100 for the full control effect
LASV entry inh – qHTS for Inhibitors of binding or entry into cells for Lassa Virus; Potency, µM (titrated, usually from 37.9 µM), without a hit: top-dose activity change, negative = inhibition, hits mostly inhibitors; AID 540256, 2011; hit rate 1.2% among 300,000; Lassa virus pseudotype entry inhibition, cell reporter; calls by dose curve; tested in HEK293 cells; note: potency is the fitted concentration of half-maximal effect; % is set by controls: 0 for no effect and ±100 for the full control effect; nearly all actives have a fitted effect of over 50% in size
Active calls of the source: *; u = inconclusive; x = not tested or not shown; + = active, no number; ! = a repeat was not active; [ ] = remark or other dose. Sampled rows, rich in hits. Any-hit rate of the full collection: about 19%. Unless noted, calls come from the whole dose curve; as a rule, active = well fitted inhibition curve with a large enough effect; inconclusive = small, poorly fitted or top-dose-only effect, or another doubt; inactive = no such curve, though single readings can be large or run the other way.

SMILES | Pf growth 96h | CHX counter | Shiga inhibitor | Pf growth 48h | MARV entry inh | LASV entry inh
O=C(NC1CCCC1)C1CCN(C(=O)c2ccc(Cl)cc2)CC1 | 13% | -4 | -6 | 17% | -2%[46.1 µM] | 7%[46.1 µM]
CN(N)c1nc(-c2ccccc2)cc(-c2ccccc2)n1 | 83% | -1 | -2 | -10% | 9% | 0%
Cc1[nH]c(C)c(S(=O)(=O)Nc2ccc(F)cc2Cl)c1C(=O)N1CCCC1 | 5% | 11 | -8 | -1% | x | x
Cc1ccc(CC(=O)NC2CCN(C)CC2)cc1 | 68% | -2 | -16 | 2% | u | 5%[46.1 µM]
NCc1cc2c3c(c1)CCCN3CCC2 | 7.4µM* | -9 | -16 | -6% | 15%[46.1 µM] | 0%[46.1 µM]
CC(C)(C)c1ccc(C(=O)O/N=C(\N)c2ccccn2)cc1 | 58% | -4 | -6 | u | u | u
Cc1ccc(C(=O)CSc2nnc(N)s2)c(C)c1 | -7% | 38* | 78* | 109% | 9% | u
Cc1ccc(C(C(=O)NCc2ccco2)N(C(=O)Cc2cccs2)c2cccnc2)cc1 (centres undefined) | -10% | 1 | -25 | -13% | u | -11%
Cc1ccc(C)c(OCc2cc(C(=O)N3CCN(c4ccccc4C)CC3C)no2)c1 (centres undefined) | 12µM* | 31* | 113* | 6% | u | u
O=C(Nc1nccs1)c1ccc(N2C(=O)C3CCCCC3C2=O)cc1 (centres undefined) | u | 37* | 70* | 26% | 3%[46.1 µM] | 4%
CCN(CC)S(=O)(=O)c1ccc(N2CCOCC2)c(NS(=O)(=O)c2ccc(OC)cc2)c1 | u | 9 | -1 | 51% | 3% | x
COc1ccccc1C1c2[nH]c3ccccc3c2C[C@H]2C(=O)N(C3CCN(Cc4ccccc4)CC3)CC(=O)N12 (some centres undefined) | 1.5µM* | -3 | -7 | 1.9µM* | x | x
COc1cccc(CC2(CO)CCCN(Cc3ccccc3Cl)C2)c1 (centres undefined) | 10µM* | -3 | -4 | 21% | x | x
Cc1cccc(NC(=O)N2CCCC2C(=O)Nc2ccccc2)c1 (centres undefined) | -21% | -1 | -11 | u | 8% | 16%
NC(=O)c1ccc(SCC(=O)OCC(=O)N2CCCCC2)c([N+](=O)[O-])c1 | 6% | x | x | 21% | 16% | -16%[46.1 µM]
CCn1nnc(NC(=O)COc2ccc([N+](=O)[O-])cc2)n1 | 21% | 19* | 23 | 6% | 2%[46.1 µM] | u
O=C(O)c1c(C(=O)N2N=C3/C(=C/c4ccccc4)CCCC3C2c2ccccc2)cccc1[N+](=O)[O-] (centres undefined) | -33%[5.75 µM] | 3 | -9 | u | 27%[46.1 µM] | u
CCCS(=O)(=O)c1cn2cccc(N)c2c1S(=O)(=O)CCC | 154% | -2 | -6 | 2% | 9% | u
CC(=O)Nc1cccc(Oc2ccc3c(c2)C(=O)NC3=O)c1 | 37% | 22* | x | 17% | -19% | 13%
CCc1ccc(OCC2NCCc3cc(OC)c(OC)cc32)cc1 (centres undefined) | 10% | -2 | -3 | -3% | x | x
Cc1cc2nn(-c3ccc(F)cc3)nc2cc1NC(=O)c1cccc2c(Cl)cccc12 | x | x | x | x | 0%[46.1 µM] | 30%[46.1 µM]
Cc1ccc(NC(=O)C2CCCN(S(=O)(=O)c3c(C)noc3C)C2)nc1 (centres undefined) | -1% | -3 | 13 | -14% | -17% | -8%
CC(C)CCNC(=S)Nc1ccc(Br)cc1 | 2% | 30* | 48* | u | u | u
CC(=O)c1cc2c(=O)c3ccccc3oc2nc1C | x | x | x | x | 17% | 0%
O=C(CCCCCN1C(=O)c2ccccc2C1=O)Nc1ccc(F)cc1 | 27% | 2 | -3 | -23% | -5% | -24%
SMILES | Pf growth 96h | CHX counter | Shiga inhibitor | Pf growth 48h | MARV entry inh | LASV entry inh
O=C(CCn1c(=O)sc2ccccc21)Nc1nccs1 | 128% | 33* | 40 | x | 11% | 1%
O=C(O)CCC(=O)N1CCN(S(=O)(=O)c2ccc3ccccc3c2)CC1 | 8% | -6 | -5 | 40% | -6%[46.1 µM] | x
CC(C)CC(NC(=O)C1CCCCC1)C(=O)Nc1cccc(C(F)(F)F)c1 (centres undefined) | x | x | x | x | -2%[46.1 µM] | 7%[46.1 µM]
O=C1N[C@H](Cc2ccccc2)C(=O)N1Cc1cccc2ccccc12 | x | x | x | x | -23%[14.2 µM] | u
Nc1cccc2c1CN(C1CCC(=O)NC1=O)C2=O (centres undefined) | -5% | x | x | -1% | x | x
CCN(CC)S(=O)(=O)c1ccc(NC(=O)CSc2nnc(-c3cccc(OC)c3)n2C)cc1 | u | -1 | -1 | 10µM* | u | -7%
CSc1nnc2c3c4c(sc3c(=O)n(-c3ccccc3)n12)CC(C)(C)OC4 | x | -2 | -4 | 0.74µM* | 0% | 6%
O=C(CSc1nc2ccccc2s1)c1cc2ccccc2o1 | 9% | 24* | 45 | -11% | 5% | 7%
COc1ccc([N+](=O)[O-])cc1NC(=O)Cc1ccc(C)cc1 | u | 5 | -6 | 0% | u | 5%
O=C(NCCCN1CCOCC1)C(=O)c1c[nH]c2ccccc12 | -11% | -4 | 1 | 2% | -20%[46.1 µM] | 26%[46.1 µM]
O=c1c(CN2CCN(c3ccccn3)CC2)coc2ccccc12 | 55% | 66* | 87* | 34% | 37% | 1%
Cc1cc(/C=C2\C(=N)N3N=C(C(C)C)SC3=NC2=O)c(C)n1Cc1ccccc1 | -4% | 2 | 20 | -13% | -3%[46.1 µM] | 9%
COc1ccc(CCNC(=O)c2cc(-c3ccc(C)cc3)nc3n[nH]c(-c4ccccc4)c23)cc1OC | x | x | x | x | x | -22%[46.1 µM]
Cc1ccc(CSc2nnc(-c3ccccn3)n2C)cc1 | 12% | 24* | 94* | -6% | -2% | -8%
CCN1CCN(c2c(/C=C3\SC(=S)N(Cc4ccco4)C3=O)c(C)c(C#N)c(=O)n2C)CC1 | u | -2 | -11 | 2.3µM* | 13µM* | u
Cc1ccc2nc(SCC(=O)Nc3ccc4c(c3)OCCO4)[nH]c2c1 | 15% | 26* | 30 | x | 17% | -11%
c1ccc2c(c1)Nc1cc3ccccc3cc1S2 | 1.9µM* | 26* | 47* | -21% | 0%[46.1 µM] | 20%
Cc1onc(-c2ccccc2)c1C(=O)N/N=C/c1cc2c(cc1Cl)OCO2 | 51% | -1 | 10 | 9% | u | u
COc1ccc(-n2nnnc2S(=O)(=O)Cc2ccc(C(=O)O)cc2)cc1 | 25% | 11 | 21 | u | u | -10%
O=C(C=Cc1ccco1)c1cc(Cl)ccc1O | x | x | x | x | 2% | u
CC(C)(C)NC(=O)C(c1ccc(O)cc1)N(C(=O)CCC(=O)Nc1nccs1)c1ccc(F)cc1 (centres undefined) | 10µM* | 1 | -14 | u | 2.2µM* | u
Cc1ccsc1C(=O)Nc1ccc2c(c1)OCCO2 | 181% | 29* | 27* | 202% | u | u
O=C1CC(Cc2ccc(Br)cc2)C(=O)N1c1ccccc1 (centres undefined) | u | 2 | 15 | 6% | x | x
COc1ccc2c(=O)c(C(=O)NCCc3ccccc3)c[nH]c2c1 | -16% | 25* | 18* | 2% | x | x
O=C(O/N=C1\CCS(=O)(=O)c2sccc21)c1c(F)cccc1F | 63% | 14* | 7 | 37% | 0%[14.2 µM] | 8%
N#C/C(=C(/O)c1ccc2c(c1)OCO2)c1nc2cc(C(F)(F)F)ccc2s1 | u | -1 | x | 17% | u | u
CCC(=O)Nc1ccc(C(=O)CSc2nc3ccccc3[nH]2)cc1 | 12% | 3 | -3 | -6% | 3% | -8%
